# Target: C9orf172
# Experiment: pooled miR-30 sensor sort-seq; sequence = guide strand
# Settings: shRNA
# Further: reference of the scale not given here.
row,Sequence,sensor-assay potency score (higher = more potent)
1,TAGTAGGTGTAGCAGCTGTGGC,-1.29
2,TTGATGTCCTGGTACACGGTCG,-0.476
3,TACCTTCCGAAGTCCTCCGTGT,-0.162
4,TTGAACATGGTCTCGGTGCGCC,-0.301
5,TCATCAGGTCGTCCTCGTCGGC,-1.75
6,TAGGTGTAGCAGCTGTGGCAGG,-0.976
7,TCTCGGACAGGGACAGTGCGGC,-0.804
8,TTGGCCTCGACGAACTCGCAAA,-1.39
9,ATGATCATGCACATGAAGGGGC,0.238
10,TATGAGTCGCTGGGCGTCGGGG,-1.22
11,TTGTCAGTGATGGTGATCTCGG,-1.12
12,TAGTAGGCGTCGAAGGTTGGGC,-0.683

# Target: C9orf30
# Experiment: as above
# Settings: shRNA
row,Sequence,sensor-assay potency score (higher = more potent)
1,AGAACTTCCATTTTTATCCTGT,-0.0866
2,TTAAATGAGGAAACAGGCCATT,-1.27
3,TTATCCTGTGTTCCTCCTCTGC,-1.19
4,TATACTTTTCTACTAAAGCCAG,-0.895
5,TTCAGAAGACTATAACAGCTTC,-0.358
6,TATTCTGACAGCTGAACACGAG,-0.517
7,TTGTTGATGGTGTTCTTCCTCA,-0.2
8,TTTTCTTACATTCCAGCACATA,-1.58
9,ATCACTTTTCTTACATTCCAGC,-1.2
10,TTTATTGAGAACTTCCATTTTT,-0.999
11,TTACAGGTTACTGACCGCCAAG,-1.66
12,TTATTGAGAACTTCCATTTTTA,-0.9
